Bioassay records as filed in PubChem.
LYPLA2 counter: LYPLA2 (human) inhibition in PME1 counter-screen; recombinant LYPLA2, FP-Rh probe fluorescence polarization; 320,000 compounds, 0.38% hits; inhibition, % at 5.9 µM; AID 2177;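 active = inhibition above the screen-wide mean plus 3 SD, limit set per campaign, cut at about 26% in these data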;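 also: 0% = LYPLA2 with DMSO and 100% = wells lacking LYPLA2 enzyme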
Target sequence (O95372 whole entry, looked up): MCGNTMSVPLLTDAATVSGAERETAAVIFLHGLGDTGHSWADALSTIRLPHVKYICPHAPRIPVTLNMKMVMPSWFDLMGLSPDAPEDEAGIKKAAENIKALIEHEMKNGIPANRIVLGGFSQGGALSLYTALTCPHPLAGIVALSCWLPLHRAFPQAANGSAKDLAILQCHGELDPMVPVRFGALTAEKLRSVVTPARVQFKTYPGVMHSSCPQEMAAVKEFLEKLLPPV
PME-1 inh: PME-1 (human) inhibition. 320,000 compounds, 0.53% hits. inhibition, % at 5.9 µM. recombinant PME-1, FP-Rh probe fluorescence polarization;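 active = inhibition above the campaign mean of all compounds plus 3 SD, cut at about 26% in these data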;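 also: competitive labeling of PME-1 active site by serine hydrolase directed probe; 0% = PME-1 with DMSO and 100% = wells lacking PME-1 enzyme; inhibitors block probe labeling so polarization falls and inhibition rises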
Target sequence (Q9Y570 whole entry, looked up): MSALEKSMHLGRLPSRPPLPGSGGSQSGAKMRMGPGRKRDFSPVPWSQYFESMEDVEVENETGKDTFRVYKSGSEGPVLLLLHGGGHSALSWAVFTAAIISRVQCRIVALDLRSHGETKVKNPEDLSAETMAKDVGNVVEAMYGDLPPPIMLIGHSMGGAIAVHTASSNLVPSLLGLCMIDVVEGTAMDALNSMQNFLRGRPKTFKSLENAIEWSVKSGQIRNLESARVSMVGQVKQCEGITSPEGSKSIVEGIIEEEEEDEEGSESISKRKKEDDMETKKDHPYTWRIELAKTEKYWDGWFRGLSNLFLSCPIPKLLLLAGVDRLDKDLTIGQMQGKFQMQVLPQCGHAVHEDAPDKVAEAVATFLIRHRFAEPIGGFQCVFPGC
PREPL inh: inhibitors of human prolyl oligopeptidase-like enzyme PREPL; AID 2751; recombinant PREPL, fluorescence polarization activity-based probe; 320,000 compounds, 0.68% hits; inhibition, % at 5.96 µM;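 also: 0% = enzyme with DMSO and 100% = wells lacking enzyme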
Fam108B counter: counter-screen for RBBP9 inhibitors: inhibitors of mouse Fam108B; 300,000 compounds, 0.33% hits; recombinant Fam108B, FP-Rh probe fluorescence polarization; AID 1947; inhibition, % at 9.51 µM;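 active = inhibition above the screen mean inhibition plus 3 SD, computed separately per campaign, cut at about 18% in these data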;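 also: inhibitors lower polarization as less probe binds the enzyme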
LYPLA1 counter: counter-screen for PME1 inhibitors: inhibitors of human LYPLA1; recombinant LYPLA1, FP-Rh probe fluorescence polarization; inhibition, % at 5.9 µM; 320,000 compounds, 0.16% hits; AID 2174;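 active = inhibition above the mean of all tested compounds plus 3 SD, set per campaign, cut at about 14% in these data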;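 also: inhibitors block serine hydrolase probe labeling of LYPLA1 so polarization falls; 0% = enzyme with DMSO and 100% = wells lacking LYPLA1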
Fam108b confirm: Fam108b (mouse) hydrolase inhibition, confirmation assay | shares compounds with Fam108B counter | recombinant Fam108b, FP-Rh probe fluorescence polarization | inhibition, % at 9.51 µM | 930 compounds, 44% hits;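 active = inhibition above a limit from the primary screen, the mean over all compounds plus 3 SD, cut at about 19% in these data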;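 also: 0% = median of active Fam108b wells and 100% = catalytically dead S170A mutant; inhibitors free the probe so polarization falls as inhibition rises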
Fam108b inh: mouse ABHD17B inhibition | shares compounds with Fam108B counter | recombinant Fam108b, gel-based ABPP, fluorophosphonate probe | inhibition, % at 20 µM | 260 compounds, 44% hits; in the data active = inhibition above about 40%
LYPLA1 conf: counter-screen for PME1 inhibitors: confirmation of human LYPLA1 inhibitors | 480 compounds, 69% hits | recombinant LYPLA1, FP-Rh probe fluorescence polarization | shares compounds with LYPLA1 counter | inhibition, % at 5.9 µM | AID 2233;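 active = mean inhibition across replicates above the hit cutoff set in the primary screen, cut at about 15% in these data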;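 also: loss of FP-Rh probe labeling of LYPLA1 seen as lower polarization; 0% = LYPLA1 with DMSO and 100% = wells lacking LYPLA1 enzyme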
LYPLA2 conf: LYPLA2 (human) inhibition, confirmation counter-screen; shares compounds with LYPLA2 counter; recombinant LYPLA2, FP-Rh probe fluorescence polarization; inhibition, % at 5.9 µM; 1,100 compounds, 72% hits; AID 2232;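 active = mean inhibition across replicates above the hit cutoff set in the primary screen, cut at about 26% in these data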;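 also: blocked labeling of the enzyme by serine hydrolase FP-Rh probe lowers polarization; 0% = enzyme with DMSO and 100% = wells lacking LYPLA2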
PREPL inh cf: confirmation of human PREPL enzyme inhibitors | shares compounds with PREPL inh | recombinant PREPL, fluorescence polarization activity probe | inhibition, % at 5.96 µM | 2,000 compounds, 67% hits | AID 2803;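 also: 0% = protein with DMSO and 100% = wells lacking protein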
Numbers without * were called inactive. The list is not random: actives were taken first. Their share in the collection is about 1.3%. Rule as the data show it, unless noted: active = inhibition above about 43%; inactive = the rest.

What do the screens show for `Cc1c2cc(O)c(=O)cc-2oc2cc(O)c(O)cc12`?
LYPLA2 counter: 108*; PME-1 inh: 113*; PREPL inh: 60*; Fam108B counter: 114*; LYPLA1 counter: 95*; Fam108b confirm: 138*; Fam108b inh: 0; LYPLA1 conf: 94*; LYPLA2 conf: 102*

What do the screens show for `CC1=Nc2nc(N3CCCCC3)c(C#N)c3c4c(nc(c23)N1)N(c1ccc(C(C)C)cc1)C(=O)C4`?
LYPLA2 counter: -1; PME-1 inh: 14; PREPL inh: 99*; Fam108B counter: 27*; LYPLA1 counter: -8; Fam108b confirm: 14; PREPL inh cf: 72*

Results for O=S(=O)(Nc1cc2nc3ccccc3nc2n1Cc1ccccc1)c1ccc(Cl)cc1 ?
LYPLA2 counter: 57*; PME-1 inh: 53*; PREPL inh: 50*; Fam108B counter: 43*; LYPLA1 counter: 54*; Fam108b confirm: 64*; Fam108b inh: 20; LYPLA1 conf: 45*; LYPLA2 conf: 93*; PREPL inh cf: 42

Results for Cc1ccc(C(=O)OCC(=O)NC2CC2)cc1S(=O)(=O)N1CCOCC1 ?
LYPLA2 counter: 6; PME-1 inh: 1; PREPL inh: 5; LYPLA1 counter: 1

Results for O=C1C(CSCc2ccccc2)NC(=S)N1c1ccccc1 (centres undefined) ?
LYPLA2 counter: 50*; PME-1 inh: 89*; PREPL inh: -7; Fam108B counter: 71*; LYPLA1 counter: 29*; Fam108b confirm: 3; LYPLA1 conf: 1; LYPLA2 conf: -3

Results for C#CCOCCOCCOCCNc1nc(N2CCN(C(=O)C(Cc3cc4ccccc4[nH]3)n3cc(C(N)Cc4ccc(O)cc4)nn3)CC2)nc(N2CCN(C(=O)C(CCC(=O)O)n3cc(C(N)C(C)CC)nn3)CC2)n1 (centres undefined) ?
LYPLA2 counter: 0; PME-1 inh: 1; PREPL inh: 31; Fam108B counter: -6; LYPLA1 counter: 1

Results for CCN1CCN(C(=O)c2ccc(N3CC4CC(C3)c3cccc(=O)n3C4)c([N+](=O)[O-])c2)CC1 (centres undefined) ?
LYPLA2 counter: 7; PME-1 inh: 3; PREPL inh: -4; Fam108B counter: 6; LYPLA1 counter: -1

What do the screens show for `Cc1ccnc(NS(=O)(=O)c2ccc(NC(=O)CCc3ccccc3)cc2)n1`?
LYPLA2 counter: 7; PME-1 inh: 0; PREPL inh: 17; Fam108B counter: -1; LYPLA1 counter: 3

How did Cc1ccccc1OCC(=O)NCC(=O)OCc1ccc(Br)cc1 do in these assays?
LYPLA2 counter: -7; PME-1 inh: -8; PREPL inh: -54; Fam108B counter: -3; LYPLA1 counter: -4

What do the screens show for `O=C1C(Cl)=C(N2CCN(c3ccccc3[N+](=O)[O-])CC2)C(=O)c2ccccc21`?
LYPLA2 counter: 16; PME-1 inh: 25; PREPL inh: 58*; Fam108B counter: 30*; LYPLA1 counter: 1; Fam108b confirm: 32*; Fam108b inh: 5; PREPL inh cf: 44*

Results for Cc1cc(C)c(S(=O)(=O)/N=C2/C=C(Sc3ncn[nH]3)C(=O)c3ccccc32)cc1C ?
LYPLA2 counter: 36*; PME-1 inh: 31*; PREPL inh: 15; Fam108B counter: 52*; LYPLA1 counter: 2; Fam108b confirm: 28*; LYPLA2 conf: 33*

How did CCOc1ncccc1C(=O)OCC(=O)Nc1ccc2c(c1)OCO2 do in these assays?
LYPLA2 counter: -6; PME-1 inh: -6; PREPL inh: 0; Fam108B counter: 2; LYPLA1 counter: 2

How did Cc1cc(O)ccc1N=Cc1c(C(F)(F)F)[nH][nH]c1=O do in these assays?
LYPLA2 counter: 86*; PME-1 inh: 89*; PREPL inh: 70*; Fam108B counter: 31*; LYPLA1 counter: 71*; Fam108b confirm: 0; LYPLA1 conf: 5; LYPLA2 conf: 6; PREPL inh cf: 13

How did O=C(Cn1nc(CNc2ccc(Cl)cc2)[n+]2c1CCCCC2)c1ccc(Br)cc1 do in these assays?
LYPLA2 counter: -11; PME-1 inh: 9; PREPL inh: 39; Fam108B counter: 4; LYPLA1 counter: 0

How did O=C(Nc1ccc(Cl)cc1)Nc1ccc2c(c1)N1CCN=C1S2 do in these assays?
LYPLA2 counter: -2; PME-1 inh: 20; PREPL inh: 58*; Fam108B counter: 22*; LYPLA1 counter: -12; Fam108b confirm: 10; PREPL inh cf: 37

Results for CC(C)OCCCNC(=O)C1CCN(S(=O)(=O)c2ccc3nc4c(c(C(=O)O)c3c2)CCCCC4)CC1 ?
LYPLA2 counter: -4; PME-1 inh: 0; PREPL inh: -4; Fam108B counter: 0; LYPLA1 counter: -3

Results for O=C(O)c1ccc(Nc2cc(Cl)c3nonc3c2[N+](=O)[O-])cc1 ?
LYPLA2 counter: 4; PME-1 inh: 4; PREPL inh: 13; Fam108B counter: 6; LYPLA1 counter: 1

How did COC(=O)/C(C#N)=C/c1ccc(N2CCOCC2)c([N+](=O)[O-])c1 do in these assays?
LYPLA2 counter: -1; PME-1 inh: -2; PREPL inh: 0; Fam108B counter: 1; LYPLA1 counter: -3

How did COC(=O)c1sc(NC(=O)C(C)C)c(C(=O)OC)c1C do in these assays?
LYPLA2 counter: 8; PME-1 inh: -3; PREPL inh: 12; Fam108B counter: -3; LYPLA1 counter: 2

Results for O=c1c(O)cccc2cc(O)c(O)c(O)c12 ?
LYPLA2 counter: 13; PME-1 inh: 19; PREPL inh: 63*; Fam108B counter: 49*; LYPLA1 counter: -12; Fam108b confirm: 31*; Fam108b inh: 0; PREPL inh cf: 37

Results for Cn1c(=O)c(Nc2ccc(Cl)cc2)c2c3c(cccc31)C(=O)c1ccccc1-2 ?
LYPLA2 counter: 33*; PME-1 inh: 31*; PREPL inh: 21; Fam108B counter: 32*; LYPLA1 counter: 20*; Fam108b confirm: 34*; Fam108b inh: 0; LYPLA1 conf: 34*; LYPLA2 conf: 25

What do the screens show for `c1ccc(-c2nc3ccccc3[nH]2)cc1`?
LYPLA2 counter: 7; PME-1 inh: -3; PREPL inh: 5; Fam108B counter: 5; LYPLA1 counter: 2

Results for COc1ccc(CCNC(=O)C(=O)NCc2ccc(Cl)cc2)cc1OC ?
LYPLA2 counter: 0; PME-1 inh: 0; PREPL inh: -4; Fam108B counter: -5; LYPLA1 counter: -2
